BCR signal inh = chronic active BCR signaling inhibition; ABC-DLBCL IkBa-CBG/CBR reporter, luminescence ratio, 4 h; Potency, µM (highest dose often 46.1 µM), most hits filed as inhibitors; 340,000 compounds, 0.05% hits; AID 493014; active means well fitted inhibition curve with a large enough effect in the signal ratio, with a control signal flat, not every such curve was filed as active; inconclusive means small, poorly fitted or top-dose-only effect, or effect the other way, or a change in a side signal; the % refers to the signal ratio
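Doxycycline induced both beetle luciferases in TMD8 lymphoma cells; IKK-driven degradation limits the IkappaBalpha-fused green signal, while red luminescence normalises for cell number and nonspecific effects. Compounds tested up to 46 uM, 4 hrs.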
Glioma ERSR ind = ER stress response induction in glioma; U87-MG GRP78 promoter luciferase reporter, 16 h; Potency, µM, actives largely listed as activators; 420,000 compounds, 0.02% hits; AID 602332; further: series mostly up to about 76 µM; nearly all actives have a fitted effect of over 35% in size
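Stably transfected U87-MG glioma cells carrying a GRP78-based luciferase sensor; 16 h compound incubation. Luminescence end-point read 10 min after Bright-Glo addition at room temperature.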
Apoferritin bind = binds horse apoferritin like a general anesthetic; P02791; apoferritin/1-aminoanthracene competitive binding, fluorescence; Potency, µM (top dose mostly 77.5 µM), most hits filed as inhibitors; 350,000 compounds, 0.074% hits; further: nearly all actives have a fitted effect of over 20% in size
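Probe: 1-aminoanthracene (50% saturated, PBS). Protein: horse-spleen apoferritin, 10 uM. Incubation: 10 min, room temperature. Detection: 380 nm excitation, 535 nm emission. Analysis: normalized response, four-parameter Hill.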
ALOX12 inh = blocks human arachidonate 12S-lipoxygenase. P18054. purified 12hLO, xylenol orange hydroperoxide absorbance. Potency, µM (top dose mostly 108 µM), hits mostly inhibitors. 580,000 compounds, 1.1% hits. AID 1671190
Target sequence (P18054 whole entry, looked up): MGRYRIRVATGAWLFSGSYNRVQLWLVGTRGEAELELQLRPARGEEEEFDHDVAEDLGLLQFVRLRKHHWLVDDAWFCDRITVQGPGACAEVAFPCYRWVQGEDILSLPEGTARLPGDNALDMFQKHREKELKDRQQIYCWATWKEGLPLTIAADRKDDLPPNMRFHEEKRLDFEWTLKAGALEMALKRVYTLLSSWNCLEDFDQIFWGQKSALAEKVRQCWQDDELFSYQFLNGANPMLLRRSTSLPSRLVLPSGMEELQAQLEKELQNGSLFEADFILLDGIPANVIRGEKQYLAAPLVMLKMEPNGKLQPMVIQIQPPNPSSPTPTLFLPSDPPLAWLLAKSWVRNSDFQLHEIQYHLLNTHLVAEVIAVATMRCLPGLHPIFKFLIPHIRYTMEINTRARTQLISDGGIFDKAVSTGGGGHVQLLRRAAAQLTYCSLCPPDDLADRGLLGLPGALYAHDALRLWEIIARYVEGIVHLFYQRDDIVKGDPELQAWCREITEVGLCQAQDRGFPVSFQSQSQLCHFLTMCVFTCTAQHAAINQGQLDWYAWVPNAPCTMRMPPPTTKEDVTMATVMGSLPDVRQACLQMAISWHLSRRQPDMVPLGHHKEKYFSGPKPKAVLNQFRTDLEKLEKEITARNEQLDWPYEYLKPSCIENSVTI
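Purified human 12hLO (150 nM final) in 25 mM Hepes, 0.01% Triton X-100, pH 7.0 was preincubated 15 min at room temperature with compound. Then 40 uM arachidonic acid was added, 30 min. Hydroperoxide was read by Fe-XO absorbance ratio 573/405 nm.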
Numbers stand for hits; - = inactive; ? = inconclusive; . = no result given. Sampled rows, rich in hits. Any-hit rate of the full collection: about 1.1%. Unless noted, the call rests on the fitted dose curve; in most records, active means well fitted curve in the direction sought with a large enough effect; inconclusive means small, poorly fitted or top-dose-only effect, or another doubt; inactive means no such curve, though single readings can be large; an effect the other way counts as inactive or inconclusive.

SMILES	BCR signal inh	Glioma ERSR ind	Apoferritin bind	ALOX12 inh
CN(Cc1ccccc1N1CCCCC1)C(=O)c1cccc(S(=O)(=O)N2CCOCC2)c1	.	.	.	-
CC(=O)NC1(C)CCN(Cc2cccc(Nc3ccccc3)c2)C1 (configuration not stated)	.	.	.	-
COc1cccc(NC(=O)CN2CCN(c3nc(-c4ccco4)c4c(c3C#N)CCC4)CC2)c1	.	.	.	-
Cc1ccc(C(=O)NC(=S)NNC(=O)c2ccccc2[N+](=O)[O-])cc1	?	-	-	32µM
COc1cc(CC(=O)Nc2cc(S(=O)(=O)N3CCCCC3)ccc2C)cc(OC)c1OC	.	.	.	22µM
O=C(c1ccoc1)N1CCC2(CC1)NC(=O)N(c1ccccc1Cl)N2	.	.	.	1.26µM
Cc1ccc(-c2ccc(/C=N\NC(=O)c3cc4c(ccc5ccccc54)o3)o2)cc1[N+](=O)[O-]	-	-	-	-
CCCCOc1ccc(CNC(=O)c2cnc3sc(N4CCOCC4)nn3c2=O)cc1	.	-	4.5µM	-
C=Cc1ccc(Cn2c(C(=O)O)c(CNCc3ccccc3)c3ccc(OC)cc32)cc1	.	.	-	4µM
CCC(C)(C)NC(=O)CC(NC(N)=O)c1ccccc1C (configuration not stated)	.	.	.	-
COc1ccc(C2(C(=O)NC3CCCc4c3[nH]c3c(Cl)cccc43)CCOCC2)cc1 (configuration not stated)	.	.	.	-
CCOC(=O)c1ccc(NC(=O)CSc2nccn2Cc2ccccc2OC)cc1	.	.	.	-
O=C1/C(=C\c2ccco2)NC(=S)N1c1ccccc1	?	-	-	16µM
Cc1ccc2c(c1)-c1c(cnc3cc(-c4ccc(Cl)cc4)nn13)CO2	.	-	-	-
O=C(CN1C(=O)C2CCCCC2C1=O)OCn1nnc2ccccc2c1=O (configuration not stated)	-	-	-	-
O=C1/C(=C/c2ccc(Cl)c(Cl)c2)Cc2ccccc21	.	.	.	-
CC1=C[C@@H](CNCc2ccccc2O)[C@H](C(C)C)C[C@H]1Cc1nc2c(C)cccc2[nH]1	.	.	.	63.1µM
CCc1ccccc1NC(=S)N=Nc1c(O)n(C)c2ccc(S(=O)(=O)N3CCOCC3)cc12	18µM	-	-	-
Cc1ccc(S(=O)(=O)N2CCN(CCNC(=O)c3cccc(C(F)(F)F)c3)CC2)cc1	.	.	.	28µM
CC1(C(=O)Nc2cccc(C(F)(F)F)c2)Cc2ccccc2C(=O)O1 (configuration not stated)	.	-	16µM	-
COc1ccc2ccccc2c1/C=N/N1C(=O)CSC1=S	-	-	-	-
CCOc1cc(NC(=S)NCC2CCCO2)c(OCC)cc1NC(=O)c1ccccc1F (configuration not stated)	?	-	-	40µM
CCOC(=O)c1c(N)sc(C)c1-c1ccccc1	.	-	?	.
Cc1csc(NC(=O)C(C)Sc2nnc(-c3ccco3)n2CC(C)C)n1 (configuration not stated)	.	.	.	-
CCOC(=O)c1sc(CC(=O)Nc2ccccc2C)nc1C	.	.	.	8.9µM
SMILES	BCR signal inh	Glioma ERSR ind	Apoferritin bind	ALOX12 inh
CC(NC(=O)c1ccc2c(c1)CCCC2)c1ccc(F)cc1F (configuration not stated)	.	.	.	40µM
c1ccc(Oc2cccc(-c3nc4ccccc4s3)c2)cc1	.	.	.	-
CC(=O)N1CCN(C(=O)CCc2ccnc(N3CCOCC3)c2)CC1	.	.	.	-
CCN(CC)C1=NC(=O)C(CC(=O)Nc2cccc(C(=O)NCCc3ccccc3OC)c2)S1 (configuration not stated)	.	.	.	1.1µM
O=C(NNC(=O)c1cc(-c2ccco2)nc2ccccc12)c1ccccc1	-	-	-	?
C[n+]1cc(C(=O)N2CCCCC2)ccc1/C=C/c1c[nH]c2ccccc12	-	-	-	20µM
Cc1nc2[nH]c(=S)[nH]c2cc1Br	-	-	-	13µM
NC(=S)N/N=C\c1ccccc1OCc1ccccc1	?	-	-	?
Cc1ccccc1Nc1nc(CSc2nnnn2C2CC2)cs1	.	.	.	28µM
N#Cc1ccc(/C=N/Nc2cccc(Cl)c2)cc1	.	.	.	2.51µM
CC(=O)Nc1ccc(SC2CCCCC2=O)cc1 (configuration not stated)	.	.	.	-
O=C(CCCN1C(=O)/C(=C\c2ccccc2)SC1=S)Nc1ccc(O)cc1C(=O)O	?	-	?	?
COC(=O)c1ccccc1NC(=S)NC(=O)c1cccc2ccccc12	-	-	-	32µM
Cc1cnc(CNc2nc(-c3ccccc3C)nc3ccccc23)cn1	.	-	.	-
OC(CN1CCNCC1)Cn1c2ccc(Br)cc2c2cc(Br)ccc21 (configuration not stated)	.	.	-	28µM
COc1cc(OC)cc(-c2cc3ccc(OC)cc3cn2)c1	?	-	.	-
Oc1ccc(/C=N/N=C(c2ccccc2)c2ccccc2)c(O)c1O	-	-	?	40µM
COc1ccc(C(C(=O)NC(C)(C)C)n2c(=O)c(-c3ccco3)nc3ccccc32)cc1 (configuration not stated)	.	.	.	25µM
O=S(=O)(Nc1ccc(-c2cn3ccsc3n2)cc1)c1ccccc1	.	.	.	35µM
C[C@H](NC(=O)CCn1ccc2ccc(F)cc21)C(=O)O	.	.	.	-
O=C(COC(=O)c1cccs1)NCCC1=CCCCC1	-	-	?	-
CCN(CC)S(=O)(=O)c1ccc(C(=O)NCc2n[nH]c(=S)n2Cc2ccccc2)cc1	-	-	-	25µM
CCCCc1cc(=O)oc2c(C)c(OC(C)C(=O)NCc3cccnc3)ccc12 (configuration not stated)	.	.	.	-
CC12CC3CC(C)(C1)CC(NCc1ccccn1)(C3)C2	.	.	.	-
O=C(CCCN1C(=O)C(c2ccccc2)Oc2cccnc21)NC1CCCCC1 (configuration not stated)	.	.	.	-
SMILES	BCR signal inh	Glioma ERSR ind	Apoferritin bind	ALOX12 inh
COc1ccccc1/C=C/c1nc(C#N)c(NCCCN2CCOCC2)o1	.	.	.	-
NC(=O)c1c(N)[nH]c(C(=O)c2ccccc2)c1-c1ccc(Br)cc1	.	.	.	-
COc1ccccc1C(NC(=O)C1CCN(CCc2ccc(Br)cc2)CC1)c1ccccn1 (configuration not stated)	.	-	.	40µM
Cc1noc(C)c1-c1nc(Nc2ccc(F)cc2)c2ccccc2n1	.	-	.	22µM
CC[n+]1c(C)ccc2ccccc21	.	.	.	15.8µM
O=C(/C=C/c1ccccc1)CC(O)(c1ccccc1)C(F)(F)F (configuration not stated)	?	?	?	-
Cc1cc(=O)oc2c(O)c(O)ccc12	.	28µM	-	-
CCc1c(O)nc(SC2CC(=O)N(c3ccc(F)c(Cl)c3)C2=O)[nH]c1=O (configuration not stated)	-	-	?	?
COc1ccc(C(=O)O)cc1N1C(=O)Nc2ccccc2N1O	-	-	-	44.7µM
Cc1c(/C=N/NC(=O)c2cccnc2)c2ccccn2c1C(=O)c1ccc(F)cc1	-	.	-	.
CCOC(=O)c1ccc(N2N=C(C)/C(=C/C=C/c3ccco3)C2=O)cc1	?	-	-	-
CC(C)CC(=O)Nc1cccc(C(=O)Nc2ccc(C(=O)O)cc2)c1	.	.	.	-
Fc1ccc(/C=N/Nc2cccc(Cl)c2)cc1F	.	.	.	3.98µM
Cn1c(SCC(=O)N2CCc3ccccc32)nnc1-c1cccc(F)c1	.	.	.	-
COc1ccc(C2CCCN2Cc2cc(=O)oc3c(C)c(C)ccc23)cc1 (configuration not stated)	.	.	.	-
